Experimental data: PubChem BioAssay AID624481 (The Scripps Research Institute Molecular Screening Center, 2012)

Target: Prolyl endopeptidase-like (Mus musculus) (UniProt Q8C167)
Assay: mouse PREPL enzyme inhibition by screening hits – biochemical, gel-based competitive ABPP, fluorescence, HTS hits, PREPL inhibitor project (AID 624481)
Conditions: purified mouse PREPL, at 20 µM, stronger effect = higher value; in the data active = inhibition above about 50%; inactive = the rest

Prolyl endopeptidase-like (Mus musculus), sequence (Q8C167 whole entry, looked up): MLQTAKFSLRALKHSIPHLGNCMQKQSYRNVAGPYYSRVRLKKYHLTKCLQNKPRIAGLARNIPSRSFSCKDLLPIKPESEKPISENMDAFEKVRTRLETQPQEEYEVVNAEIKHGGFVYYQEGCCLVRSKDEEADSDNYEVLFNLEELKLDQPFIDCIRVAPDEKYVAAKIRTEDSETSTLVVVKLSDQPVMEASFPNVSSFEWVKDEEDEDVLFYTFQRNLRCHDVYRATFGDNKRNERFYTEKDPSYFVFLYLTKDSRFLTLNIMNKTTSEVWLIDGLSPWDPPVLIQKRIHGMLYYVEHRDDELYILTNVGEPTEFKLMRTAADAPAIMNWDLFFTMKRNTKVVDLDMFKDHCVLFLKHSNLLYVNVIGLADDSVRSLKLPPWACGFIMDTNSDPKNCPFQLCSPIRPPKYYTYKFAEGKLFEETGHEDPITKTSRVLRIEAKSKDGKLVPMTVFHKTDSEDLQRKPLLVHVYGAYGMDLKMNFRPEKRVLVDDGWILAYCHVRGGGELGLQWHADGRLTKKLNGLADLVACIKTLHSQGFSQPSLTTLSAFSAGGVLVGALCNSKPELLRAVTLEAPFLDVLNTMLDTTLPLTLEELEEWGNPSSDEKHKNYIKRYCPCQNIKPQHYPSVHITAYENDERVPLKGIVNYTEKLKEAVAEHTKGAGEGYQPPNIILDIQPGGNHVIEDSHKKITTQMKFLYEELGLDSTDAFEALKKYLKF

inhibition, inactive:
CCCCNc1c(-c2ccc(SC(C)CC)cc2)nc2cnccn12 (stereo not drawn) -22%, c1ccc(CNc2nc(-c3ccccn3)nc3ccccc23)cc1 -89%, Nc1[nH]n2c(=O)c3c(nc2c1N=Nc1ccc(Cl)cc1)CCCC3 -12%, CC(=O)N1CCN(c2ccc(NCc3cccc4ccccc34)cc2)CC1 -26%, CN(C)c1ccc(C(O)P(=O)(OCc2ccccc2)c2ccc(N(C)C)cc2)cc1 (stereo not drawn) -57%, C#CCOCCOCCOCCNc1nc(N2CCN(C(=O)[C@H](Cc3ccc(O)cc3)n3cc([C@@H](N)CC(C)C)nn3)CC2)nc(N2CCN(C(=O)[C@H](Cc3cc4ccccc4[nH]3)n3cc([C@@H](N)CC(C)C)nn3)CC2)n1 -77%, Oc1c(CN2CCOCC2)cc(COCc2ccccc2)c2cccnc12 -145%, CC(=O)N1CCN(c2ccc(NCc3ccc(-c4cccc(Cl)c4)o3)cc2)CC1 39%, Cc1ccsc1C=NN=C1C(=O)Nc2ccccc21 -90%, Cc1cccc(C2CC(c3ccc(F)cc3)Nc3nc(N)nn32)c1 (stereo not drawn) -26%, NC(=O)[C@H]1CC2(CC(c3cccc(NC(=O)COc4ccc(Cl)cc4)c3)=NO2)CN1C(=O)Cc1ccc([N+](=O)[O-])cc1 (stereo partly drawn) -114%, Cc1ccc(S(=O)(=O)Nc2ccc3c(c2)CC(=O)N([C@H](C)CO)C[C@H](C)[C@H](CN(C)Cc2ccc4c(c2)OCO4)O3)cc1 9%, CN(CC(=O)Nc1ccccc1Cl)C(=O)c1cccc(S(=O)(=O)N2CCN(Cc3ccccc3)CC2)c1 -6%, Cc1ccc(-c2csc(=Nc3cccnc3)n2CCCn2ccnc2)cc1C -52%, Oc1c(CN2CCCC2)cc(COCc2ccccc2)c2cccnc12 -64%, CCCOc1ccccc1-n1sc2c(c1=S)-c1cc(OC)cc3c1N(C(=O)C3=O)C2(C)C -26%, CC[C@@H](C)[C@@H]1CN([C@@H](CN2CCC[C@H]2CN2C(N)=NC[C@@H]2Cc2ccccc2)C(C)C)C(=N)N1CCCC1CCCC1 -104%, C#CCOCCOCCOCCNc1nc(N2CCN(C(=O)CCCCCCCCCCNC(=O)[C@H](CCCCN)n3cc(CCO)nn3)CC2)nc(N2CCN(C(=O)CCCCCCCCCCNC(=O)[C@H](CCCN=C(N)N)n3cc(C[C@@H](C)CC)nn3)CC2)n1 -34%, COc1ccc(C)cc1Nc1n[n+](-c2ccccc2)c(-c2ccc(OC)c(OC)c2OC)s1 -41%, Oc1cc(Nc2ccncc2)cc2cccnc12 -59%, Nc1nn(-c2ccccc2)c(N)c1N=Nc1ccccc1F -38%, Cc1cc(C)c2nc(N3C(=O)C(O)=C(C(=O)c4ccco4)C3c3ccco3)sc2c1 (stereo not drawn) 45%, CC(C)[C@H](CN1CCC[C@H]1CN1C(N)=NC[C@@H]1Cc1ccccc1)N1C[C@@H](Cc2ccccc2)N(CCc2ccc(Cl)c(Cl)c2)C1=N -75%
